The list is not random: actives were taken first. Their share in the collection is about 2.2%.
PLC-gamma1 inh – blocks human PLC-gamma1 enzyme activity; inhibition, % at 12.2 µM; AID 720700; actives 0.84% (n = 370,000); P19174; purified PLC-gamma1, fluorogenic substrate, fluorescence; in the data active means inhibition above about 9.5%
NPR2 activator – GC-B (human) receptor activation. HEK293-GC-B cells, CNP EC30, cGMP TR-FRET; 0% at EC30 CNP, 100% saturating CNP. activation, % at 10 µM. AID 1920062. actives 0.11% (n = 370,000);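 active means activation at 10 µM reaching about 35% in either raw or pattern-adjusted values, limit read from the data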
GC-A act – GC-A (human) enzyme activation; P16066; HEK293 GC-A cells, cGMP TR-FRET, EC30 ANP; 0% at EC30 ANP, 100% saturating ANP; activation, % at 10 µM; actives 0.14% (n = 370,000); in the data active means activation above about 40%
Rce1 inh – yeast Ras-converting enzyme inhibition | Q03530 | yeast membranes, quenched prenylated peptide cleavage fluorescence | calls only | actives 0.27% (n = 290,000) | AID 2563;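 active means fall in fluorescence gain of 50% or more versus controls, with final raw signal at or below 3038400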;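 further: plate controls were neutral control wells for no effect and wells lacking membranes for full effect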
M18AAP inhibitor – blocks P. falciparum M18 aspartyl aminopeptidase. actives 1.2% (n = 290,000). inhibition, % at 7.35 µM. recombinant PfM18AAP, H-Glu-NHMec fluorogenic cleavage;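 active means inhibition above the campaign mean inhibition over all tested compounds plus 3 SD, cut at about 28% in these data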;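 further: 0% = plate median of test compound wells and 100% = 2 mM ZnCl2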
PLC-beta3 inh – PLC-beta3 (human) inhibition, primary screen; Q01970; Purified PLC-beta3, fluorogenic substrate, fluorescence; inhibition, % at 12.2 µM; actives 0.18% (n = 370,000);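 further: 0% = median of compound wells on plate and 100% = full blocker control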
Target sequence (Q01970 whole entry, looked up): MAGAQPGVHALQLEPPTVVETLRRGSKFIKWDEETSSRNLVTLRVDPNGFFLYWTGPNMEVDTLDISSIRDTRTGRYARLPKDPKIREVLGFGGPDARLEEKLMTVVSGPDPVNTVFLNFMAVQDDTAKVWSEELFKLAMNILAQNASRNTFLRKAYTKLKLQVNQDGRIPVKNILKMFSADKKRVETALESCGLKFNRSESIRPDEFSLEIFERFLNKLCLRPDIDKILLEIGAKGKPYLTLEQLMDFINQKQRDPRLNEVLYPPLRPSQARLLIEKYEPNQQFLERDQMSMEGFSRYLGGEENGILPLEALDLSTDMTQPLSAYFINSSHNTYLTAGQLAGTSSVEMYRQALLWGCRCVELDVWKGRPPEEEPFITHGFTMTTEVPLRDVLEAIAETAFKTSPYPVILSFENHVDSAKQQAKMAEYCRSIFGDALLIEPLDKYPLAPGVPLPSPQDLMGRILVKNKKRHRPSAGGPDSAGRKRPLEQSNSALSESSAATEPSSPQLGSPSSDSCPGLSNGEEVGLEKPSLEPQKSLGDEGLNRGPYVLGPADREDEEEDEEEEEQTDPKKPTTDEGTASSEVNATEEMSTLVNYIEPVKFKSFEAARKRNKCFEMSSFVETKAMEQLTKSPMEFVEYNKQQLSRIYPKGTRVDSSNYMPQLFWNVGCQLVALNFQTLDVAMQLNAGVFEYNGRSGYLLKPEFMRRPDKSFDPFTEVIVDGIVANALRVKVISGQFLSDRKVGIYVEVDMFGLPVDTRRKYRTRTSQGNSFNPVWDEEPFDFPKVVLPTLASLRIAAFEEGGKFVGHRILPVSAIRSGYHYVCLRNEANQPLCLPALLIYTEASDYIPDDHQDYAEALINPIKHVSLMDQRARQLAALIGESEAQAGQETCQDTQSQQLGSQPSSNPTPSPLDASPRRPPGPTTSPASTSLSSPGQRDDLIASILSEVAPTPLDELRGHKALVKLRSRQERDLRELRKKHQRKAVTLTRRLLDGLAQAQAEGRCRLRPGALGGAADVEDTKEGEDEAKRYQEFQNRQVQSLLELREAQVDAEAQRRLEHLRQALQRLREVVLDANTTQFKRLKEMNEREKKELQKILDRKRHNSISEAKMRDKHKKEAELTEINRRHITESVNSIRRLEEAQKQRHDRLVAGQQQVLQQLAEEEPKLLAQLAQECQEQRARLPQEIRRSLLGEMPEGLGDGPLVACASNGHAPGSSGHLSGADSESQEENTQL
PLCgamma1 ctr – counter-screen for PLC-beta3 inhibitors: inhibitors of human PLC-gamma1. purified PLC-gamma1, fluorogenic substrate, fluorescence. inhibition, % at 12.3 µM. shares compounds with PLC-gamma1 inh. actives 3.1% (n = 3,300); in the data active means inhibition above about 9.5%
PLCbeta3 conf – confirmation of human PLC-beta3 inhibitors. shares compounds with PLC-gamma1 inh. inhibition, % at 12.3 µM. actives 1% (n = 3,300). purified PLC-beta3, fluorogenic substrate fluorescence. AID 743261
* marks the source's active call; other numbers are inactive results; i = inactive; / = no result shown. Unless noted, no stated cut-off is given here; in the data, active means inhibition above about 11%; inactive means the rest.

SMILES	PLC-gamma1 inh	NPR2 activator	GC-A act	Rce1 inh	M18AAP inhibitor	PLC-beta3 inh	PLCgamma1 ctr	PLCbeta3 conf
O=C(Nc1ccccc1C(=O)Nc1ccc(Br)cn1)c1cccc([N+](=O)[O-])c1	10*	-4	0	/	-2	-7	-9	-2
CC(=O)c1ccc(NC(=S)NC(NC(=O)c2ccco2)C(Cl)(Cl)Cl)cc1 (stereo not drawn)	8	11	1	i	3	12*	3	-1
Cc1nc2ccccn2c1C(O)(c1ccccc1)c1ccccc1	0	-16	-18	/	/	-1	/	/
Cc1cc2oc(C(=O)Nc3nonc3C)c(C)c2cc1C	9.6*	3	8	i	14	-11	-13	-13
CC1(C(=O)NS(=O)(=O)c2cccs2)CCN1C(=O)c1cccc(F)c1 (stereo not drawn)	-1	0	3	/	/	14*	-1	-1
Cc1cc(NS(=O)(=O)c2ccc(NC(=O)CSc3nc4sc(C)c(C)c4c(=O)n3Cc3ccco3)cc2)nc(C)n1	-4	-11	-2	/	/	-1	/	/
CCOC(=O)N1CCC(NS(=O)(=O)c2ccc3c(c2)CCN3C(C)=O)CC1	12*	4	1	i	9	6	-7	-4
Cc1c(CCOC(=O)C23CC4CC(CC(C)(C4)C2)C3)sc[n+]1CC(=O)c1ccccc1	12*	1	-2	i	-1	2	1	1
COc1ccccc1NC(=O)Cn1c(=O)n(C)c(=O)c2sc3c(c21)COC(C)(C)C3	13*	4	-1	i	4	2	-5	1
Cn1c(=O)oc2cc(S(=O)(=O)N3CCN(c4cccc(C(F)(F)F)c4)CC3)ccc21	4	2	-3	/	/	4	/	/
C=C1[C@@H](CCO)N(S(=O)C(C)(C)C)C[C@@H]1C (stereo partly drawn)	1	1	2	/	/	2	/	/
O=C(CCN1C(=O)/C(=C\c2ccccc2F)SC1=S)Nc1ccc(C(=O)O)c(O)c1	4	3	-1	i	5	-11	/	/
CC(C)(C)c1ccc(/C=N/NC(=O)C[n+]2ccccc2)cc1	9.9*	6	2	i	-6	2	-8	-2
COC(=O)[C@]12C=CCN1[C@@H](c1ccc(Cl)cc1)c1c(c3ccccc3n1S(=O)(=O)c1ccc(C)cc1)C2	-67	-4	-6	/	/	-60	/	/
CCCC1/C(=N/O)CC(c2ccccc2)NC1c1ccccc1 (stereo not drawn)	10*	-2	-6	i	0	10	4	4
Cc1ccc(N(CC(=O)NC2CCCC2)C(=O)CCC(=O)Nc2nc(C)cs2)cc1	9.6*	5	4	i	-4	-8	-2	4
O=C(COC(=O)c1ccc(Br)cc1)NCC1CCCO1 (stereo not drawn)	5	3	1	/	/	12*	6	0
Cn1c(SCC(=O)NCC2CCCO2)nnc1-c1ccc(S(=O)(=O)N2CCCC2)cc1 (stereo not drawn)	9.8*	0	2	i	-5	-1	-8	-4
COc1cc(OC)c(S(=O)(=O)Nc2ccccc2N2CCOCC2)cc1NC(C)=O	4	0	-4	i	-6	1	/	/
Cc1cccc(NC(=S)NCc2ccccn2)c1	-4	-2	-5	i	4	-11	/	/
CSc1ccc(CN(C)C(=O)CN2C(=O)NC3(CCCC3)C2=O)cc1	2	-1	4	i	/	-9	/	/
O=[N+]([O-])c1ccccc1N/N=C\c1ccccc1Cl	2	-4	-1	i	-6	0	/	/
Cc1ccc(NC(=O)NCCSc2ccc(C)cc2)cc1	2	-6	2	i	0	2	/	/
Cc1onc(-c2ccccc2Cl)c1C(=O)NNC(=O)c1ccc(F)cc1	0	0	1	i	-5	-4	/	/
COc1cc(OC)c(S(=O)(=O)Nc2ccccc2NC(=O)CN2CCOCC2)cc1NC(C)=O	15*	1	4	i	-1	2	-6	-4
SMILES	PLC-gamma1 inh	NPR2 activator	GC-A act	Rce1 inh	M18AAP inhibitor	PLC-beta3 inh	PLCgamma1 ctr	PLCbeta3 conf
Cc1nn(Cc2ccccc2)c(C)c1/C=N/NC(=O)CNc1cccc(C(F)(F)F)c1	9.6*	2	-2	i	0	0	-11	-5
Cn1ccnc1CN1CCC[C@]2(CC[C@H](CCC#N)O2)C1	1	-3	1	/	/	3	/	/
CCCC[C@H](C(=O)N(CC)c1ccccc1)[C@@H](O)c1ccc(C(C)=O)cc1	0	-23	-26	/	/	-1	/	/
COc1cccc(/C=N/Nc2ccc([N+](=O)[O-])cc2)c1O	-35	-1	0	i	12	-50	/	/
Cc1cccc(C2(c3cccc(C)c3)OC(=O)c3ccccc32)c1	14*	-3	-8	i	-3	9	-3	-3
O=C(OCCCN1CCC2(CCC(c3ccccc3)CC2)C1=O)c1ccccc1 (stereo not drawn)	-1	7	-4	/	/	2	/	/
CCN(CC(=O)Nc1ccccc1C(F)(F)F)C(=O)c1oc2c(Cl)cccc2c1C	13*	-2	-6	i	/	6	4	-1
COc1ccc(CNc2nc(NCc3ccc(OC)cc3)c3[nH]cnc3n2)cc1	12*	6	8	i	/	9	0	-2
Cc1ccc(C(=O)OCC(=O)Nc2cccc(Br)c2)s1	2	0	0	/	/	1	/	/
Clc1nc(Cl)nc(N(c2ccccc2)c2ccccc2)n1	9.6*	4	0	i	2	6	-5	0
Cc1csc2nc(O)c(C(=O)NCCCN3CCCC3=O)c(=O)n12	9.7*	-3	-1	i	/	4	-7	-4
Fc1ccccc1/C=N/Nc1nn[nH]n1	3	-5	-1	i	8	5	/	/
COc1ccc(OCCn2cc(/C(N)=N/O)c3ccccc32)cc1	9	/	/	i	10	11*	9	2
Clc1ccccc1-c1nnc(-c2ccccc2Cl)o1	-2	-1	1	i	8	-3	/	/
COC(=O)c1cc2c(c3c4cc(C)ccc4n(S(=O)(=O)c4ccc(OC)cc4)c13)C(=O)N(C)C2	-37	7	-5	/	/	-49	/	/
O=S(=O)(c1ccccc1)N(CC(F)(F)F)c1ccc(C(O)(C(F)(F)F)C(F)(F)F)cc1	12*	1	-2	/	/	4	-11	-7
CCNC(=S)N1CCN(c2ccccc2OCC)CC1	2	2	-2	i	-1	2	/	/
